According to PubChem BioAssay (NCATS):
Results filed as inconclusive are left out. Active and inactive are the calls of the source. Unless noted, calls come from the whole dose curve; as a rule, active = well fitted curve in either direction with a large enough effect (not every such curve was filed as active); inconclusive = small, poorly fitted or top-dose-only effect, or another doubt; inactive = flat fitted curve, though single readings scatter.

Legend:
[1] = target: Lysosomal acid glucosylceramidase (Homo sapiens) (UniProt P04062); experiment: Glucocerebrosidase-p2 (AID 348; in the data active = potency below about 10 µM; note: potency is the fitted concentration of half-maximal effect); settings: purified GBA, blue fluorogenic substrate, 40 min
Chain of Lysosomal acid glucosylceramidase (Homo sapiens) (P04062 whole entry, looked up): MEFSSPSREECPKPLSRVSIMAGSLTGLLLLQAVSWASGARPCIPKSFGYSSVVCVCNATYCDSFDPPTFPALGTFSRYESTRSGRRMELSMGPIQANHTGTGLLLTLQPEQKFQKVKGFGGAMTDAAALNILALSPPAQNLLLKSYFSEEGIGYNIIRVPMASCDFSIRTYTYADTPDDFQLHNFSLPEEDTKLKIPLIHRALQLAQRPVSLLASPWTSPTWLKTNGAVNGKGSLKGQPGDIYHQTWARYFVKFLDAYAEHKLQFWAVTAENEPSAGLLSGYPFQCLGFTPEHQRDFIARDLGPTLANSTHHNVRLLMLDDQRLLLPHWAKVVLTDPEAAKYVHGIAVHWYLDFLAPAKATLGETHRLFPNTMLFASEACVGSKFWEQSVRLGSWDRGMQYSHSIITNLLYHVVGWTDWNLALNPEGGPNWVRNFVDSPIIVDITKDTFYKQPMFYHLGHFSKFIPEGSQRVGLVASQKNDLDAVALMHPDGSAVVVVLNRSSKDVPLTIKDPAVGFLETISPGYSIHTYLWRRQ
Outline: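 Normal human glucocerebrosidase (0.2 nM) with blue fluorogenic substrate (80 uM final) in citrate/phosphate pH 5.9 with 10mM sodium taurocholate, 0.01% tween-20; 40 min RT, NaOH/glycine stop; fluorescence Ex 365/Em 440; AC50 from a titration from 0.6 nM upwards.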

[2] = AP1 Signaling Pathway (AID 357); settings: ME-180 AP-1-bla reporter, EGF-induced, beta-lactamase ratio, 5 h; at 7.69 µM (top of the series) unless noted;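 note: ME-180 reporter cells stimulated with EGF at its EC50 level; % is set by controls: 0 for no effect and ±100 for the full control effect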
Outline: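 First, ME-180 AP-1-bla cells were cultured overnight at 37 °C in low-serum Opti-MEM. Next, titrated compounds with EC50 EGF were incubated 5 hours. Finally, CCF4 was added for 2.5 hours and the 460/530 nm ratio recorded.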

[3] = target: Cytochrome P450 1A2 (Homo sapiens) (UniProt P05177); experiment: p450-cyp1a2 (AID 410; calls by dose curve; note: potency is the fitted concentration of half-maximal effect;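 for activity change, negative = inhibition: -100% = full effect of reference inhibitor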); settings: recombinant CYP1A2, luciferin-ME demethylation, luminescence; series mostly up to 11.4 µM
Chain of Cytochrome P450 1A2 (Homo sapiens) (P05177 whole entry, looked up): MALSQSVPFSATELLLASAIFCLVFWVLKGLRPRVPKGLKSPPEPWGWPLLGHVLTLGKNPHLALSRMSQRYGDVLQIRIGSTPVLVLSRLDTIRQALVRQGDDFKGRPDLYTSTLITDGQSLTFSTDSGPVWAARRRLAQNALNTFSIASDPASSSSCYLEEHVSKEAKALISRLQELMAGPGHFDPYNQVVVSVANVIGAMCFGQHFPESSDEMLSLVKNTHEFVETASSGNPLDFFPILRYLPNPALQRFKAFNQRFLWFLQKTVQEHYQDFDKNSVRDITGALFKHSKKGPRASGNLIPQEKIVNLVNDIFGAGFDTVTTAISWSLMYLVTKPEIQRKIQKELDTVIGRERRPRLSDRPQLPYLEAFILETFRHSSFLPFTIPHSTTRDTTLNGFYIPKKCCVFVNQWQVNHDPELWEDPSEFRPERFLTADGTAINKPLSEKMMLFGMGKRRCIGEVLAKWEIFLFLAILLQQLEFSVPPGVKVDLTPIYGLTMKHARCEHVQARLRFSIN
Outline: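 20nM CYP1A2, 100uM Luciferin-ME (=Km), 100mM KPO4; cpd 10 min RT; +NADPH regen, 60 min RT; stop/detect 20 min; luminescence. Normalized to furafylline 57 uM = full inhibition.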

[4] = NFAT Signaling Pathway (AID 444); settings: Jurkat NFAT-bla M1, carbachol, beta-lactamase ratio, 5 h; at 7.69 µM (top of the series) unless noted;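 note: carbachol stimulus at about its EC50 of 1 µM final; % is set by controls: 0 for no effect and ±100 for the full control effect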
Outline: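 Read-out: CCF4 FRET ratio (460 nm/530 nm) after 1 h RT dye loading, used for %activity and AC50 from titration series. Cells: Jurkat NFAT-β-lactamase/M1 line, treated with compound plus 1 uM carbachol for 5 h, 37 °C.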

[5] = Stat Signaling Pathway (AID 446); settings: ME-180 (cervical carcinoma) SIE beta-lactamase reporter, IL-6 stimulated, 5 h; at 7.69 µM (top of the series) unless noted;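 note: ME-180 cervical cancer cells given 40 pM IL-6 alongside compound; SIE-controlled beta-lactamase reporter measured as 460/530 nm FRET emission ratio; % is set by controls: 0 for no effect and ±100 for the full control effect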
Outline: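 Overnight-plated ME-180 cells bearing a STAT Inducible Element beta-lactamase reporter; 5 h co-exposure to compound and 40 pM IL-6; values normalized to 300 pM IL-6 and 125 nM JAK inhibitor controls.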

[6] = target: Glucocorticoid receptor (Homo sapiens) (UniProt P04150); experiment: GR-GFP Redistribution (AID 450;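 active = compounds whose dose series gives a full or clear partial fitted curve of increased nuclear translocation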; note: potency is the fitted concentration of half-maximal effect); settings: U2OS GR-GFP nuclear translocation, laser cytometry, 2 h
Chain of Glucocorticoid receptor (Homo sapiens) (P04150 whole entry, looked up, the tested form may be a part): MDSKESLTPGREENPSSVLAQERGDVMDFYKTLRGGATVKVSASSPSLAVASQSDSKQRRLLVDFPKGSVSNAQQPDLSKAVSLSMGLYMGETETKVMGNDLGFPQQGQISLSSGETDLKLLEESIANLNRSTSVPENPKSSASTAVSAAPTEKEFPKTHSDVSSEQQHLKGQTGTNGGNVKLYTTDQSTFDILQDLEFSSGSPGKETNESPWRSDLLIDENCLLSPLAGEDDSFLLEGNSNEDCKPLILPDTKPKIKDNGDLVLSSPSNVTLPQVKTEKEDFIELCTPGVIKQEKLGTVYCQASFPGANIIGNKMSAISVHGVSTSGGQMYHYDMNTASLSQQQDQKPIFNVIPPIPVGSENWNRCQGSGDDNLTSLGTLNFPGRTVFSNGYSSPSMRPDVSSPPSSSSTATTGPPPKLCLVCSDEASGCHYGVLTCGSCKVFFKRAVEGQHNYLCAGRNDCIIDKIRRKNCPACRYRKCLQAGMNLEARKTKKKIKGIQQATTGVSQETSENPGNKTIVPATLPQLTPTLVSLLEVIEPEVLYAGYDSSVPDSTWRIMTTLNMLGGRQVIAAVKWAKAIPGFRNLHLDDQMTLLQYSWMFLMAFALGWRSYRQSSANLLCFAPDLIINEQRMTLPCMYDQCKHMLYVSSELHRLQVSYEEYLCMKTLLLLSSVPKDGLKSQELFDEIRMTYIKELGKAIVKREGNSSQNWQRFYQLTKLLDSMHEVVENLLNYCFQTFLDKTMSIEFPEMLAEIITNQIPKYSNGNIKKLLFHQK

[7] = target: Glucocorticoid receptor (Homo sapiens) (UniProt P04150); experiment: GR-EFC Redistribution (AID 451; calls by dose curve; note: potency is the fitted concentration of half-maximal effect); settings: CHO-K1 GR-EFC translocation, beta-gal luminescence, 2 h
Outline: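 Translocation of GR-ED fusion to nuclear EA restores b-gal, read by luminescence after 1 h room-temperature detection. Engineered CHO-K1 biosensor cells, 1,000/well, exposed 2 h at 37 C to titrations up to 46 uM final.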

[8] = target: Mitogen-activated protein kinase 10 (Mus musculus) (UniProt Q61831); experiment: JNK3 AlphaScreen Assay (AID 530); settings: JNK3 lysate, c-Jun phosphorylation; series mostly up to 11.4 µM;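 note: kinase came from lysate of stimulated human HepG2 cells; signal reports phosphorylation of biotinylated GST-cJun 1-79 at Ser73 with 10 µM ATP; % is set by controls: 0 for no effect and ±100 for the full control effect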
Outline: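 Kinase buffer: 20 mM Tris-HCl pH 7.6, 10 mM MgCl2, 1 mM DTT, 0.1 mM Na3VO4, 0.01% Tween-20; ATP 10 uM. Substrate biotin-GST-cJun(1-79), enzyme from activated HepG2 lysates. Detection by Ser73 phospho-antibody AlphaScreen.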

[9] = target: 3',5'-cyclic-AMP phosphodiesterase 4B (Homo sapiens) (UniProt Q07343); experiment: qHTS Assay for Inhibitors of PDE-IV (AID 607; active = well fitted activation curve with a large enough effect in the main read-out, with a control signal flat, not every such curve was filed as active; note: % of control where 0% means no effect); settings: HEK293 ACTOne CNG channel cells, membrane potential fluorescence; series mostly up to 22.9 µM
Chain of 3',5'-cyclic-AMP phosphodiesterase 4B (Homo sapiens) (Q07343 whole entry, looked up): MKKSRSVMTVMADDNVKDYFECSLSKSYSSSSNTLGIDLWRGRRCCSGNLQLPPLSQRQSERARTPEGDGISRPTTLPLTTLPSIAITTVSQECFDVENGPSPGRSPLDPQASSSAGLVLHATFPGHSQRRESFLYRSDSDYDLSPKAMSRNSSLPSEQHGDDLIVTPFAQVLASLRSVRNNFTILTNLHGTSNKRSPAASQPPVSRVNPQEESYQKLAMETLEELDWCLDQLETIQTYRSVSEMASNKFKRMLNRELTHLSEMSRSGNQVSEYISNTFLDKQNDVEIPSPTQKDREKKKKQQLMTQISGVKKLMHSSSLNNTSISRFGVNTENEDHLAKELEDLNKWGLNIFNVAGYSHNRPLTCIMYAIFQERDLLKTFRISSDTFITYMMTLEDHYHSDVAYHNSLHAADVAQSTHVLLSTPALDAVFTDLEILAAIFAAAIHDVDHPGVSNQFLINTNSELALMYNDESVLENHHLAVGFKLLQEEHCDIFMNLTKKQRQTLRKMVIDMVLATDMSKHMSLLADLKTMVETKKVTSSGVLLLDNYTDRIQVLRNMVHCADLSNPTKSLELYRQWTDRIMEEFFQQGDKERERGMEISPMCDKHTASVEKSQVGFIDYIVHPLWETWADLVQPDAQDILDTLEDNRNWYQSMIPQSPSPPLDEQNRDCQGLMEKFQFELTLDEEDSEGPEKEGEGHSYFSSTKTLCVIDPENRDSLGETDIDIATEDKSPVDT
Outline: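 Live HEK293 cells with a modified cyclic nucleotide-gated (CNG) channel report intracellular cAMP via membrane-potential dye fluorescence (ex 535/em 590 nm). Endogenous PDE-IV was targeted. Compounds were tested at up to 22.9 uM final; RO 20-1724 100 uM served as control.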

N=c1nc(N)nc(N)n1-c1ccc(S(N)(=O)=O)cc1
inactive: Potency [1] > 11.4 µM | activity change, negative = inhibition [2] 4.82% | activity change, negative = inhibition [3] -3.8% [at 2.29 µM] | activity change, negative = inhibition [4] 9.5% | activity, negative = inhibition [5] 6.13% | Potency [6] > 46 µM | Potency [7] > 9.22 µM | Potency [8] | Potency [9]

Nc1[nH]c(=O)nc2c1ncn2[C@H]1O[C@@H](CO)[C@@H](O)[C@@H]1O
inactive: Potency [1] > 11.4 µM | activity change, negative = inhibition [2] -9.66% | Potency [3] | activity change, negative = inhibition [4] 15.7% | activity, negative = inhibition [5] 17.5% | Potency [6] > 46 µM | Potency [7] > 9.22 µM | Potency [8] | Potency [9]

Nc1nccc(Nc2ccc(S(N)(=O)=O)cc2)n1
inactive: Potency [1] > 11.4 µM | activity change, negative = inhibition [2] 2.96% | Potency [3] | activity change, negative = inhibition [4] -13.6% | activity, negative = inhibition [5] -5% | Potency [6] > 46 µM | Potency [7] > 9.22 µM | Potency [8] | Potency [9]

O=C(NCc1cccnc1)[C@@H]1[C@@H](C(=O)O)[C@H]2CC[C@@H]1O2
inactive: Potency [1] > 11.4 µM | activity change, negative = inhibition [2] 1.51% | Potency [3] | activity change, negative = inhibition [4] 4.54% | activity, negative = inhibition [5] 11.6% | Potency [6] > 46 µM | Potency [7] > 9.22 µM | Potency [8] | Potency [9]

CC(C)CN=C(N)N=C(N)N
inactive: Potency [1] > 11.4 µM | activity change, negative = inhibition [2] 6.14% | Potency [3] | activity change, negative = inhibition [4] 11.1% | activity, negative = inhibition [5] 1.4% | Potency [6] > 46 µM | Potency [7] > 9.22 µM | Potency [8] | Potency [9]

O=C(O)c1cc(=O)[nH]c(SCc2ccccc2)n1
inactive: Potency [1] > 11.4 µM | activity change, negative = inhibition [2] 12.1% | Potency [3] | activity change, negative = inhibition [4] -27.5% | activity, negative = inhibition [5] 0.79% | Potency [6] > 46 µM | Potency [7] > 9.22 µM | Potency [8] | Potency [9]

NC(N)=N/N=C\c1ccc(C2CCNCC2)cc1
inactive: Potency [1] > 11.4 µM | activity change, negative = inhibition [2] 7.39% | activity change, negative = inhibition [3] -12% [at 2.29 µM] | activity change, negative = inhibition [4] -11.8% | activity, negative = inhibition [5] 0.317% | Potency [6] > 46 µM | Potency [7] > 9.22 µM | Potency [8] | Potency [9]

N[C@@H](CSCc1ccc(I)cc1)C(=O)O
inactive: Potency [1] > 11.4 µM | activity change, negative = inhibition [2] -1.51% | activity change, negative = inhibition [3] -12% [at 2.29 µM] | activity change, negative = inhibition [4] 0.82% | activity, negative = inhibition [5] 10.1% | Potency [6] > 46 µM | Potency [7] > 9.22 µM | Potency [8] | Potency [9]

c1cc(NNc2cccc(-c3nn[nH]n3)c2)cc(-c2nn[nH]n2)c1
inactive: Potency [1] > 11.4 µM | activity change, negative = inhibition [2] 5.72% | activity change, negative = inhibition [3] -15.5% [at 2.29 µM] | activity change, negative = inhibition [4] 2.46% | activity, negative = inhibition [5] 2.5% | Potency [6] > 46 µM | Potency [7] > 9.22 µM | Potency [8] | Potency [9]

C[C@@]12CCC(=O)C=C1CC[C@H]1[C@@H]2[C@@H](O)C[C@]2(C)[C@@H]1CC[C@@]2(O)C(=O)COC(=O)C1CCCC1
inactive: Potency [1] > 11.4 µM | activity change, negative = inhibition [2] -7.32% | Potency [3] | activity change, negative = inhibition [4] 4.12% | activity, negative = inhibition [5] -0.238% | Potency [8] | Potency [9]
active: Potency [6] 0.0333 µM | Potency [7] 0.61 µM

c1ccc([C@H](CCN2CCCC2)c2ccccn2)cc1
inactive: Potency [1] > 11.4 µM | activity change, negative = inhibition [2] -0.626% | Potency [3] | activity change, negative = inhibition [4] -26.3% | activity, negative = inhibition [5] 0.606% | Potency [6] > 46 µM | Potency [7] > 9.22 µM | Potency [8] | Potency [9]

COc1ccc(CN[C@H](C)C(=O)O)cc1
inactive: Potency [1] > 11.4 µM | activity change, negative = inhibition [2] -9.23% | Potency [3] | activity change, negative = inhibition [4] -12% | activity, negative = inhibition [5] 2.1% | Potency [6] > 46 µM | Potency [7] > 9.22 µM | Potency [8] | Potency [9]

CS(=O)(=O)N(CC(=O)O)Cc1ccccc1
inactive: Potency [1] > 11.4 µM | activity change, negative = inhibition [2] 13.2% | Potency [3] | activity change, negative = inhibition [4] 14.9% | activity, negative = inhibition [5] 10.2% | Potency [6] > 46 µM | Potency [7] > 9.22 µM | Potency [8] | Potency [9]

O=C(O)c1ccc(NS(=O)(=O)Cc2ccccc2)cc1
inactive: Potency [1] > 11.4 µM | activity change, negative = inhibition [2] 6.38% | Potency [3] | activity change, negative = inhibition [4] -0.542% | activity, negative = inhibition [5] -0.621% | Potency [6] > 46 µM | Potency [7] > 9.22 µM | Potency [8] | Potency [9]

O=[N+]([O-])c1ccccc1N=Nc1c(O)[nH]c2ccc(S(=O)(=O)O)cc12
inactive: Potency [1] > 11.4 µM | activity change, negative = inhibition [2] -1.77% | activity change, negative = inhibition [4] 11% | activity, negative = inhibition [5] -1.49% | Potency [6] > 46 µM | Potency [7] > 9.22 µM | Potency [8] | Potency [9]
active: Potency [3] 1 µM
